Out of some 270,000 compounds screened, about 5,800 (2.1%) were called active. Roughly 16% stayed inconclusive and do not appear here. What follows is part of a selection rich in actives, with near analogues and random picks from the rest. Unmarked numbers belong to inactive results. Calls come from the whole dose curve; as a rule, active = well fitted inhibition curve with a large enough effect; inconclusive = small, poorly fitted or top-dose-only effect; inactive = flat fitted curve, though single readings scatter.
Target: Microtubule-associated protein tau (Homo sapiens) (UniProt P10636)
Sequence (P10636 561-689 P618L limits assumed): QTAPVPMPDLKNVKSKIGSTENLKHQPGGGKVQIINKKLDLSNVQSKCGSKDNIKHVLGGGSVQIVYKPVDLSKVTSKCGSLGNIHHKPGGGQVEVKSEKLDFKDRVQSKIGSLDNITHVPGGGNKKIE
Assay: qHTS for Inhibitors of Tau Fibril Formation, Thioflavin T Binding; note: nearly all actives have a fitted effect of over 55% in size
Details: recombinant tau K18 P301L (four-repeat tau fragment), heparin-induced fibrillization, ThT fluorescence; series mostly up to 57.4 µM; activity, negative = inhibition: at the top concentration
Summary of the method: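 Tau K18 P301L fragment (15 uM unlabeled plus 0.24 uM Alexa 594-labeled) in 100 mM sodium acetate pH 7 with compound, fibrillization induced by 20 uM heparin for 6 hr at 37 C. Thioflavin T (30 uM) added, fluorescence read after 1 hr (ex 450, em 510 nm).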
% is set by controls: 0 for no effect and ±100 for the full control effect; potency is the fitted concentration of half-maximal effect.

SMILES	activity, negative = inhibition [%]	Potency
Cc1ccc(Cl)cc1NC(=O)Cc1ccc(-n2c(C)nc3cccnc32)cc1	-0.615	
COc1ccc(/C=N/S(=O)(=O)c2ccccc2)cc1OC	8.82	
COc1ccc(S(=O)(=O)NCC(c2ccc(N(C)C)cc2)N2CCCC2)cc1 (stereo not given)	6.51	
CCOc1ccc(-n2nc3ccc(NC(=O)c4ccc(OC)c(Cl)c4)cc3n2)cc1	-17.4	
O=C(NC1CC(=O)N(c2ccc(Cl)cc2)C1)C1CCCC1 (stereo not given)	-3.22	
COC(=O)c1cc(NC(=O)c2sc3ccccc3c2Cl)cc(C(=O)OC)c1	-2.46	
CCCNC(=O)C1CCN(c2nc3ccc(C)cc3[nH]2)CC1	-0.761	
Cc1ccc(S(=O)(=O)Nc2nc3ccccc3s2)cc1[N+](=O)[O-]	-21.2	
CCc1nnc(SCC(=O)Nc2cc(OC)ccc2OC)nc1CC	-13.1	
Cc1ccc(-n2nc(C)c3c(C)cc(=O)n(CC(=O)Nc4ccc(C(C)C)cc4)c32)cc1	20.4	
Cc1ccc(CNC(=O)Cn2c(=O)ccc3cc(S(=O)(=O)N4CCCC4)ccc32)cc1	3.36	
Brc1ccc(-c2csc(N/N=C/c3ccc4c(c3)OCO4)n2)cc1		4.47 µM (active)
Cc1ccc(-c2nc(C)sc2CC(=O)O)cc1	4.18	
Cc1ccc(C2C3=C(Nc4[nH]n(-c5ccccc5)c(=O)c42)c2ccccc2C3=O)cc1 (stereo not given)		7.94 µM (active)
CSC1=N/C(=C\C=C\c2cccs2)C(=O)S1		14.1 µM (active)
CN=c1scc(-c2cc(OC)ccc2OC)n1/N=C/c1c(C)[nH]c2ccccc12		14.1 µM (active)
Cc1c(C)n(Cc2ccc(Cl)cc2)c2ccc(C(=O)NCCc3ccc(S(N)(=O)=O)cc3)cc12	-2.45	
COCCOC(=O)c1sc(=S)n(CCOC)c1N		28.2 µM (active)
O=C(Cn1ncn2nc(-c3cccs3)cc2c1=O)NCc1cccc(Br)c1	-5.56	
CCOc1cccc(CNC(=O)c2ccc(N3CCCC3)c(NC(=O)Nc3ccccc3CC)c2)c1	7.65	
Oc1ccc(CNc2ccccc2O)cc1		14.1 µM (active)
Cc1ccc(CCNC(=O)c2nnc(Cc3cccc(F)c3)o2)cc1	-13.6	
Cc1cc(C(=O)COC(=O)C2CC2)c(C)n1-c1ccc(F)cc1	-7.67	
CCCCOc1ccc(Cn2c(=O)oc3ccc(C)cc32)cc1OC	-3.17	
Cc1c(-c2nc(-c3ccc4c(c3)OCO4)no2)nnn1-c1ccc(Br)cc1F	-17.8	

SMILES	activity, negative = inhibition [%]	Potency
CC(=O)N1c2ccccc2CC1C(=O)N1CCN(c2ccc(F)cc2)CC1 (stereo not given)	-7.29	
CCS(=O)(=O)N1CCC(n2c(C)nc3cccnc32)CC1	-1.27	
Cc1ccc(NC(=O)CSc2nc3c(c(=O)[nH]2)CN(Cc2ccc4c(c2)OCO4)CC3)cc1C	5.2	
COc1cccc(NC(=O)c2ccc3nc(CCc4ccccc4)oc3c2)c1	-15.7	
CCCCn1c(=O)c2oc3ccccc3c2n(CC(=O)Nc2ccccc2OC)c1=O	0.737	
Cc1ccc(S(=O)(=O)c2c(Nc3cccc(Cl)c3)sc(C(=O)c3ccc4c(c3)OCO4)c2N)cc1	-3.94	
Cc1ccc2oc3c(c(=O)c2c1)C(c1ccc([N+](=O)[O-])cc1)N(CCCN1CCOCC1)C3=O (stereo not given)	-4.43	
O=C1/C(=C\c2cccnc2)CN(Cc2ccccc2)C/C1=C\c1cccnc1		14.1 µM (active)
CC(=O)c1cc(C#N)c(N2CCCCC2)nc1C	0.825	
O=C(CSc1cn(CC(=O)N2CCOCC2)c2ccccc12)Nc1ccccc1	-3.17	
O=C(NC(Cc1c[nH]c2ccccc12)C(=O)N/N=C/c1ccc(Br)cc1)c1cccs1 (stereo not given)	1.42	
CCOc1ccc(CNCc2c(C(=O)O)c(C)n(Cc3cccc(OC)c3)c2C)cc1OC	-12.9	
Cc1ccc(-c2ccc(/C=C(\C#N)C(N)=S)o2)c([N+](=O)[O-])c1		3.98 µM (active)
CCN1C(=O)/C(=C2\SC(N3CCCCC3)=NC2=O)c2ccccc21		11.2 µM (active)
Cc1ccc(CN2CCC(CNC(=O)c3cnn(-c4ccccc4Cl)c3C3CCN(C(=O)OC(C)(C)C)CC3)CC2)cc1	-12.4	
CCOC(=O)c1c(S(=O)(=O)N2CCCC(C(=O)NCc3cccc(C)c3)C2)c(C)n(C)c1C (stereo not given)	12	
COc1ccccc1N1CCN(C(CNC(=O)C(=O)NCc2ccc(C)cc2)c2cccnc2)CC1 (stereo not given)	-5.42	
COc1ccccc1Cc1nc2ccccc2nc1SCC(=O)N1CCCc2ccccc21	-6.43	
COc1ccc2cc1Oc1ccc(cc1)C[C@H]1c3cc(c(OC)cc3CCN1C)Oc1c(O)c(OC)cc3c1[C@H](C2)N(C)CC3	9.57	
COc1cc(CC(=O)N/N=C/c2ccccc2)c([N+](=O)[O-])cc1OC	-7.85	
CCOc1ccc(NCCC(=O)c2ccc3c(c2)OCO3)cc1		15.8 µM (active)
CCN1/C(=C/c2ccc3ccc(C)cc3[n+]2CC)Sc2ccccc21	-14.4	
COc1ccc(N(C(=O)c2cccnc2)S(=O)(=O)c2ccc3c(c2)n(C)c(=O)n3C)cc1	-3.49	
COc1ccc(/C=N/N=C2/C(=O)Nc3ccccc32)cc1O		10 µM (active)
COc1ccccc1NC(=O)c1cc(C2CC2)nc2c1c(C)nn2-c1ccc(C)cc1	-1.61	

SMILES	activity, negative = inhibition [%]	Potency
COc1ccc(N2CCN(c3ccc([N+](=O)[O-])nc3)CC2)cc1		1.41 µM (active)
Cc1ccc(-c2nnc(SCC(=O)NCc3ccccc3)nc2-c2ccc(C)cc2)cc1	-6.11	
O=C(c1ccncc1)c1ccc([N+](=O)[O-])cc1	0.754	
Cc1ccc(S(=O)(=O)c2ccc(Oc3ccccc3)cc2)cc1	-5.65	
COc1ccc(-c2nnc(SCC(=O)Nc3ccccc3C)o2)cc1OC	9.86	
Cc1ccc(Nc2c(-c3ccc(N(C)C)cc3)nc3nc[nH]n23)cc1		14.1 µM (active)
COc1ccc(CCNC(=O)Cn2c(=O)cc(C(F)(F)F)c3c(C)nn(C)c32)c(OC)c1	-7.4	
Cn1c(=O)oc2cc(S(=O)(=O)CCC(=O)NCCc3ccc(Cl)cc3)ccc21	-5.87	
CCOc1cccc(/C=N/N2C(=O)CSC2=S)c1O		22.4 µM (active)
Cc1nnc(C)n1-c1ccc(C(=O)Nc2cccc(Br)c2)cc1	-13.8	
CC(=O)c1cc(C#N)c(SCC(=O)C(C)(C)C)nc1C	-10.4	
CC1Cc2cc(S(=O)(=O)CCC(=O)Nc3ccc(F)c(Cl)c3)ccc2N1C(=O)C1CC1 (stereo not given)	1.55	
CCCNC(=O)c1ccc(Cn2c(SCC(N)=O)nc3ccccc3c2=O)cc1	6.62	
CC1CCCN(S(=O)(=O)c2ccc3[nH]c(=O)cc(C(=O)NCCc4ccc(Cl)cc4)c3c2)C1 (stereo not given)	6.2	
CCc1c(C)sc(NC(=O)/C=C/c2ccc3c(c2)OCO3)c1C(=O)OC	8.02	
CC(C)(C)c1ccc(S(=O)(=O)Nc2ccc(O)c(Sc3nc4ccccc4s3)c2)cc1	-17.4	
Cc1c(C=O)n(C)n(-c2ccccc2)c1=O	0.926	
CCc1cnc2c(c1SCC(=O)N1CCC(C)CC1)c(=O)n(C)c(=O)n2C	-7.64	
CCOC(=O)c1sc(=S)n(-c2cccc(OC)c2)c1N	0.563	
O=C(N/N=C/c1ccc(Cl)cc1)c1nc2ccc([N+](=O)[O-])cc2c(=O)[nH]1		15.8 µM (active)
O=C1CSC(=S)N1/N=C/c1ccc(O)c([N+](=O)[O-])c1		6.31 µM (active)
CCOC(=O)c1sc(NC(=O)c2ccncc2)nc1C	-5.11	
COc1ccc(-c2nn3c(=O)cc(CN4CCN(C(=O)c5ccc(OC)c(OC)c5)CC4)nc3s2)cc1	-16.3	
COc1ccc(C/C(C)=N/NC(=O)c2cc(C)oc2C)cc1	-14.5	
O=C(CSc1nc2c(c(=O)[nH]1)CN(Cc1ccc(F)cc1)CC2)Nc1ccccc1Cl	-3.93	

SMILES	activity, negative = inhibition [%]	Potency
COc1c(O)ccc2c1CN1CCc3cc4c(cc3C1C2)OCO4 (stereo not given)		22.4 µM (active)
CSc1nc(Nc2ccc(F)cc2)cc(-c2ccccc2)n1	1.92	
CCOC(=O)C1CCCN(S(=O)(=O)c2cc(-c3cc(C)no3)ccc2OC)C1 (stereo not given)	-5.37	
COc1cccc(NC(=O)N(Cc2cn(C)c3ccccc23)C2CCCCCC2)c1	-18.6	
CC1CCN(S(=O)(=O)c2ccc3c(c2)N(CC(=O)NCCc2ccccc2)C(=O)CO3)CC1	-3.46	
COC(=O)Cc1[nH]n(-c2nc3ccccc3s2)c(=O)c1C(C)=Nc1ccc(OC)cc1	12	
CN(C(=O)CSc1nc2ccc(NC(=O)COc3ccccc3)cc2s1)c1ccccc1	-3.95	
Fc1ccc(/C=N/Nc2nc(-c3cccnc3)nc3ccccc23)cc1	-19.8	
Oc1ccc(N=Cc2sc3ccccc3c2Cl)cc1		7.08 µM (active)
Cc1ccnc(-n2sc3ccccc3c2=O)n1		14.1 µM (active)
Cc1ccc(C)c(S(=O)(=O)n2nc(C)c(S(=O)(=O)N3CCC(C)CC3)c2C)c1	1.74	
CCOC(=O)c1cc2n(c1N)-c1ccccc1C2=O		14.1 µM (active)
COc1ccc(CCNC(=O)c2nn(C)c3c2CSc2ccccc2-3)cc1OC	-15.1	
COc1ccc(CNC(=O)C(C)n2nc(C)c3c(C)n(-c4ccccc4)nc3c2=O)c(OC)c1 (stereo not given)	13.1	
COc1ccc(CNC(=O)CSc2nc3ccccc3nc2Cc2ccccc2)cc1	0.19	
C=CCNC(=S)NNC(=O)c1cc(Cl)ccc1OC	-14.5	
Cc1noc2ncnc(NCc3ccccc3Cl)c12	-8.51	
COC(=O)C1=C(C)NC2=C(C(=O)c3ccccc32)C1c1ccc(-c2ccc(C(=O)O)cc2)o1 (stereo not given)		8.91 µM (active)
O=C(N/N=C/c1ccc2c(c1)OCO2)C(=O)N1CCCC1	-6.29	
CC(=O)Nc1ccc(S(=O)(=O)N2CCN(c3ccccc3)CC2)cc1	-2.11	
CC(C)(C)c1nnc(NC(=O)C2c3ccccc3Oc3ccccc32)s1		22.4 µM (active)
COc1ccc(NC(=O)CSc2nccn2C2CCCC2)cc1OC	-1.2	
O=C(NCCc1c[nH]c2ccccc12)C(=O)NCC1CCCO1 (stereo not given)	-2.97	
CCOC(=O)c1c(C)[nH]c(C)c1S(=O)(=O)NCC(=O)NCc1cccc(C)c1	3.96	
Cc1cc(N/N=C/c2ccccc2F)c2ccccc2n1	0.109	

Source: PubChem BioAssay AID1460 (National Center for Advancing Translational Sciences (NCATS), 2008)
